{"source": "PubChem BioAssay (Tox21)", "note": "Several values for one entry are separate records, joined by “and”; a condition that tells them apart may be missing. Identical values can stand only once. Results filed as inconclusive are left out. Values without a mark were called inactive. Activity calls are given as the source filed them. Calls come from the whole dose curve; as a rule, active = well fitted cell-killing curve with a large enough effect in the repeat runs; inconclusive = weak or mixed curves, or effect the other way; inactive = flat fitted curve, though single readings scatter. % is set by controls: 0 for no effect and ±100 for the full control effect; potency is the fitted concentration of half-maximal effect.", "data": [{"assay": "qHTS assay to identify small molecule agonists of the androgen receptor (AR) signaling pathway in the presence of an antagonist - cell viability counter screen (AID 1259379); note: nearly all actives have a fitted effect of over 25% in size", "conditions": "MDA-kb2 viability, CellTiter-Fluor, 16 h; series mostly up to 92.4 µM; activity change, negative = cytotoxicity: at the top concentration", "description": "National Center for Advancing Translational Sciences [NCATS]\nNIH Chemical Genomics Center [NCGC]\nU.S. Environmental Protection Agency [EPA]\nNational Institutes of Environmental Health Sciences [NIEHS]\nNational Toxicology Program [NTP]\nU.S. Food and Drug Administration [FDA]\nAndrogen receptor (AR) is an important member of nuclear receptor family. Its signaling plays a critical role in AR-dependent prostate cancer and other androgen related diseases. Considerable attention has been given in the past decades to develop methods to study and screen for the environmental chemicals that have the potential to interfere with metabolic homeostasis, reproduction, developmental and behavioral functions. Therefore AR binding assay for screening against androgen agonists and antagonists can be used to identify potential endocrine disruptors.\nMDA-kb2 cells (from ATCC, deposited by Wilson et al.) are human breast carcinoma cells that were stably transfected with a luciferase reporter gene under control of the MMTV promoter that contains response elements for both androgen receptor (AR) and glucocorticoid receptor (GR). This particular screening for measuring luciferase reporter gene activity using MDA-kb2 cells against Tox21 10K library compounds is a confirmation study on agonist mode screening in the presence of AR-antagonist compound (Nilutamide) at 3.0uM final concentration. The cytotoxicity of the compounds was tested in parallel by measuring the cell viability using CellTiter-Fluor assay system (Promega, Madison, WI) in the same wells.\nTox21 Assay Protocol Summary:\nMDA-kb2 cells (cells cultured without CO2) were dispensed at 3,000 cells/well in 4uL of culture medium into white wall/solid-bottom 1536-well plates (Corning Life Sciences, Corning, NY) using a Multidrop Combi (Thermo Fisher Scientific Inc., Waltham, MA) dispenser. The assay plates were incubated at 37C and 0% CO2 for 5hr. One uL of 3.0uM (final concentration) Nilutamide or assay buffer was added using two separate tips of Flying Reagent Dispenser (FRD, Aurora Discovery, San Diego, CA). Then 23nL of compounds dissolved in DMSO at 15 concentrations and positive controls were transferred to the assay plates using a Pintool station (Wako, San Diego, CA). The assay plates were incubated at 37C and 0% CO2 for 16 hr. After 15hr incubation at 37C, 1uL/well CellTiter-Fluor reagent (Promega Corporation) was added to each well of the assay plates using FRD. After 1hr incubation at 37C and 0% CO2, the fluorescence signal was measured using a ViewLux plate reader (PerkinElmer, Shelton, CT).", "values": [{"compound": "S=C([S-])NCCNC(=S)[S-].S=C([S-])NCCNC(=S)[S-].[Mn+2].[Zn+2]", "activity change, negative = cytotoxicity": "-0.352% [at 42.5 µM]"}, {"compound": "Cc1ccc(-c2ccccc2)cc1", "activity change, negative = cytotoxicity": "2.04%"}, {"compound": "CCc1ccc(Br)cc1", "activity change, negative = cytotoxicity": "1.85%"}, {"compound": "O=S(=O)(O)c1ccc(Nc2nc(Nc3ccc(/C=C/c4ccc(Nc5nc(Nc6ccc(S(=O)(=O)O)cc6)nc(N(CCO)CCO)n5)cc4S(=O)(=O)O)c(S(=O)(=O)O)c3)nc(N(CCO)CCO)n2)cc1", "activity change, negative = cytotoxicity": "10.7% [at 42.5 µM]"}, {"compound": "Cc1c(C)c([N+](=O)[O-])c(C(C)(C)C)c([N+](=O)[O-])c1C", "activity change, negative = cytotoxicity": "4.05%"}, {"compound": "COc1cccc2c1C(=O)c1c(O)c3c(c(O)c1C2=O)C[C@@](O)(C(C)=O)C[C@@H]3O[C@H]1C[C@H](N)[C@H](O)[C@H](C)O1", "Potency": "30.8 µM (active) and 11.9 µM (active)"}, {"compound": "COCCOc1cc2cc(C(=O)NC3CCN(C(C)C)CC3)n(CC(=O)Nc3ccc(Cl)cn3)c2cn1", "activity change, negative = cytotoxicity": "3.05%"}, {"compound": "COC(C)=O", "activity change, negative = cytotoxicity": "0.126%"}, {"compound": "CCCCCCCCCCC[C@@H](C[C@@H]1OC(=O)[C@H]1CCCCCC)OC(=O)[C@H](CC(C)C)NC=O", "activity change, negative = cytotoxicity": "-11% [at 42.5 µM]"}, {"compound": "OCC(F)(F)F", "activity change, negative = cytotoxicity": "-0.741%"}, {"compound": "CCCCCCCCCCCCCC[N+](C)(C)Cc1ccccc1", "Potency": "43.9 µM (active) and 29.8 µM (active) and 14.1 mM (active)"}, {"compound": "Nc1ccc(C(=O)O)c(O)c1", "activity change, negative = cytotoxicity": "-3.88% [at 42.5 µM]"}, {"compound": "CC(C)(C)C1CCC(=O)CC1", "activity change, negative = cytotoxicity": "3.29%"}, {"compound": "Cc1cccc2cccnc12", "activity change, negative = cytotoxicity": "2.12%"}, {"compound": "Cc1ccc(C(=O)O)cc1", "activity change, negative = cytotoxicity": "0.225%"}, {"compound": "CC(C)Cn1cnc2c(N)nc3ccccc3c21", "activity change, negative = cytotoxicity": "-7.59% [at 19 µM]"}, {"compound": "CC[N+](CC)(CC)CCOC(=O)C(C1CCCC1)C1CCCC1", "Potency": "33.5 µM (active)"}, {"compound": "C=C(C)c1cccc(C(=C)C)c1", "activity change, negative = cytotoxicity": "-1.2%"}, {"compound": "O=C1CCc2ccc(OCCCCN3CCN(c4cccc(Cl)c4Cl)CC3)cc2N1", "Potency": "26.6 µM (active)"}, {"compound": "CC1(C)[C@@H](O)CC[C@]2(C)[C@H]3C(=O)C=C4[C@@H]5C[C@@](C)(C(=O)O)CC[C@]5(C)CC[C@@]4(C)[C@]3(C)CC[C@@H]12", "activity change, negative = cytotoxicity": "-2.58%"}, {"compound": "C[C@H]1NCc2cc(-c3ccc4c(=O)c(C(=O)O)cn(C5CC5)c4c3OC(F)F)ccc21", "activity change, negative = cytotoxicity": "-2.32% [at 19 µM]"}, {"compound": "Cc1cccc(C(=O)O)c1O", "activity change, negative = cytotoxicity": "0.314% [at 42.5 µM]"}, {"compound": "CCC(C)(CCC(C)C)C(=O)[O][Sn]([CH3])([CH3])[O]C(=O)C(C)(CC)CCC(C)C", "note": "(stereo not given)", "activity change, negative = cytotoxicity": "-8.19%"}, {"compound": "CCCCCC(C)OC(=O)COc1ccc(Cl)c2cccnc12", "note": "(stereo not given)", "activity change, negative = cytotoxicity": "2.74%"}, {"compound": "CCCCOC(=O)CO", "activity change, negative = cytotoxicity": "3.05%"}, {"compound": "Cl[Si](Cl)(c1ccccc1)c1ccccc1", "activity change, negative = cytotoxicity": "6.17%"}, {"compound": "CC(=O)[C@H]1CC[C@H]2[C@@H]3CCC4=CC(=O)CC[C@]4(C)[C@H]3CC[C@]12C", "Potency": "60.8 µM (active)"}, {"compound": "CCCCCCC1CCCC(=O)O1", "note": "(stereo not given)", "activity change, negative = cytotoxicity": "3.87%"}, {"compound": "C[Si](Cl)(c1ccccc1)c1ccccc1", "activity change, negative = cytotoxicity": "1.12%"}, {"compound": "O=C(O)O", "activity change, negative = cytotoxicity": "-0.506% [at 8.39 µM]"}, {"compound": "CC(=O)Oc1cc2c(s1)CCN(C(C(=O)C1CC1)c1ccccc1F)C2", "note": "(stereo not given)", "activity change, negative = cytotoxicity": "2.8% [at 42.5 µM]"}, {"compound": "COc1cc(C)ccc1O", "activity change, negative = cytotoxicity": "1.12%"}, {"compound": "C=C(CC)C(=O)c1ccc(OCC(=O)O)c(Cl)c1Cl", "Potency": "60.7 µM (active)"}, {"compound": "OC12N=C(c3ccccc3)SC1Cc1cc(Cl)ccc12", "note": "(stereo not given)", "activity change, negative = cytotoxicity": "-2.81%"}, {"compound": "[Cu+]", "activity change, negative = cytotoxicity": "-1.63%"}, {"compound": "CC(C)CCCCCOC(=O)CCS", "activity change, negative = cytotoxicity": "-9.46%"}, {"compound": "O=[N+]([O-])c1cccc(C(F)(F)F)c1", "activity change, negative = cytotoxicity": "0.652%"}, {"compound": "CCCCCCCCCCCCOCCOCCOCCOCCOCCOCCOCCOCCOCCO", "Potency": "13.3 µM (active)"}, {"compound": "CCCC(=O)OCCc1ccccc1", "activity change, negative = cytotoxicity": "-0.488%"}, {"compound": "[Cl][Pt-2]([Cl])([Cl])[Cl]", "activity change, negative = cytotoxicity": "1.72%"}]}]}
